From PubChem BioAssay (EPA / NIEHS)
Records with an inconclusive call do not appear. The source made the active and inactive calls. The calls were made as follows, unless noted: active = hit-call score of the fitted dose curve at least 0.9, where 1 is the maximum; inactive = score below 0.9.

Tests used:
[1] = ATG_XTT_Cytotoxicity: Cytotoxicity Assessment in the Attagene TRANS-FACTORIAL HepG2 Assay (AID 2283584; active = hit-call score of the fitted dose curve at least 0.9, where 1 is the maximum;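 as to AC50: cells exposed to compound for 24 h before reading; active means loss of viability signal versus DMSO baseline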)
Summary of the method: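 HepG2 human liver cells, transiently transfected with multiple GAL4-UAS reporter units, were dosed and read at 24 h by XTT as cell number. Loss of signal was fitted relative to DMSO negative control baseline.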

[2] = read-out: solute carrier (SLC22A1), SLC22A1 (gene 6580); assay: LTEA_HepaRG_SLC22A1: Life Technologies and Expression Analysis (LTEA) Assay for solute carrier (SLC22A1) using HepaRG (AID 2283524); conditions: mRNA level, 48 h; actives raise or lower the signal
Summary of the method: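 Transcript induction or suppression of SLC22A1 in human HepaRG cultures is scored after 48 h chemical treatment, with DMSO (0.5%) as baseline for bidirectional fitting. Concentrations span eight half-log points topping at 100 uM.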

[3] = read-out: Pyruvate Dehydrogenase Kinase 4 (PDK4), PDK4 (gene 5166); assay: LTEA_HepaRG_PDK4: Life Technologies and Expression Analysis (LTEA) Assay for Pyruvate Dehydrogenase Kinase 4 (PDK4) using HepaRG (AID 2283525); conditions: mRNA level, 48 h; actives raise or lower the signal
Summary of the method: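 Eight-point, half-log concentration series (max 100 uM, 0.5% DMSO) applied to differentiated HepaRG cells for 48 h in duplicate. Endpoint: PDK4 mRNA induction or repression by qRT-PCR against DMSO baseline.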

[4] = read-out: NAD(P)H dehydrogenase [quinone] 1 (NQO1), NQO1 (gene 1728); assay: LTEA_HepaRG_NQO1: Life Technologies and Expression Analysis (LTEA) Assay for NAD(P)H dehydrogenase [quinone] 1 (NQO1) using HepaRG (AID 2283526); conditions: mRNA level, 48 h; actives raise or lower the signal
Summary of the method: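 NQO1 transcript induction or loss measured by TaqMan qRT-PCR, referenced to three housekeeping genes and fitted bidirectionally against 0.5% DMSO. HepaRG cultures exposed 48 h, duplicate, eight-point half-log series, top 100 uM.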

[5] = read-out: Nuclear factor erythroid 2-related factor 2 (Homo sapiens) (UniProt Q16236); assay: LTEA_HepaRG_NFE2L2: Life Technologies and Expression Analysis (LTEA) Assay for Nuclear factor erythroid 2-related factor 2 (NFE2L2) Transcription Factor using HepaRG (AID 2283527); conditions: mRNA level, 48 h; actives raise or lower the signal
Summary of the method: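 Human liver HepaRG line treated in duplicate for 48 h with an eight-point series topping at 100 uM. Gene expression of NFE2L2 by qRT-PCR, bidirectionally fitted against the vehicle control.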

[6] = read-out: succinate dehydrogenase complex iron sulfur subunit B (SDHB), SDHB (gene 6390); assay: LTEA_HepaRG_SDHB: Life Technologies and Expression Analysis (LTEA) Assay for succinate dehydrogenase complex iron sulfur subunit B (SDHB) using HepaRG (AID 2283528); conditions: mRNA level, 48 h; actives raise or lower the signal
Summary of the method: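 HepaRG cells (~100,000/well, plated 48 h) exposed in duplicate for 48 h in serum-free induction medium to 8-point half-log series from 100 uM in 0.5% DMSO; mRNA by qRT-PCR normalised to ACTB, GAPDH, POLR2A; bidirectional fit versus DMSO.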

[7] = read-out: Signal transducer and activator of transcription 3 (Homo sapiens) (UniProt P40763); assay: LTEA_HepaRG_STAT3: Life Technologies and Expression Analysis (LTEA) Assay for Signal transducer and activator of transcription (STAT3) using HepaRG (AID 2283529); conditions: mRNA level, 48 h; actives raise or lower the signal
Summary of the method: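 In this transcriptional endpoint, HepaRG cultures receive test chemicals at up to 100 uM for 48 h, tested in duplicate. STAT3 mRNA is normalized to ACTB, GAPDH and POLR2A.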

[8] = read-out: solute carrier (SLCO1B1), SLCO1B1 (gene 10599); assay: LTEA_HepaRG_SLCO1B1: Life Technologies and Expression Analysis (LTEA) Assay for solute carrier (SLCO1B1) using HepaRG (AID 2283530); conditions: mRNA level, 48 h; actives raise or lower the signal
Summary of the method: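 Differentiated human HepaRG cells, plated 48 h, switched to serum-free induction medium and exposed in duplicate for 48 h to 8 half-log concentrations (top 100 uM) in 0.5% DMSO. SLCO1B1 mRNA by TaqMan qRT-PCR, normalized to ACTB/GAPDH/POLR2A.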

[9] = read-out: sulfotransferase 2A1 (SULT2A1), SULT2A1 (gene 6822); assay: LTEA_HepaRG_SULT2A1: Life Technologies and Expression Analysis (LTEA) Assay for sulfotransferase 2A1 (SULT2A1) using HepaRG (AID 2283531); conditions: mRNA level, 48 h; actives raise or lower the signal
Summary of the method: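 Differentiated human HepaRG cells in serum-free induction medium were exposed for 48 h to eight half-log concentrations (top 100 uM, 0.5% DMSO). SULT2A1 mRNA was measured by qRT-PCR, normalized to ACTB, GAPDH and POLR2A, and fitted bidirectionally against DMSO.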

[10] = read-out: Transforming Growth Factor (TGFA), TGFA (gene 7039); assay: LTEA_HepaRG_TGFA: Life Technologies and Expression Analysis (LTEA) Assay for Transforming Growth Factor (TGFA) using HepaRG (AID 2283532); conditions: mRNA level, 48 h; actives raise or lower the signal
Summary of the method: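 Gene expression of TGFA was quantified by qRT-PCR after human HepaRG cells were treated for 48 h with test chemicals (eight concentrations, highest 100 uM, 0.5% DMSO). Activity in either direction was fitted relative to DMSO.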

[11] = read-out: Transforming Growth Factor (TGFB1), TGFB1 (gene 7040); assay: LTEA_HepaRG_TGFB1: Life Technologies and Expression Analysis (LTEA) Assay for Transforming Growth Factor (TGFB1) Transporter using HepaRG (AID 2283533); conditions: mRNA level, 48 h; actives raise or lower the signal
Summary of the method: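 Differentiated human HepaRG cells in serum-free induction medium were exposed in duplicate for 48 h to eight concentrations (top 100 uM, half-log steps, 0.5% DMSO). TGFB1 mRNA was quantified by qRT-PCR, normalized to ACTB, GAPDH, POLR2A, and fitted bidirectionally against DMSO.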

TIMP1, TIMP1 (gene 7076) = assay: LTEA_HepaRG_TIMP1: Life Technologies and Expression Analysis (LTEA) Assay for TIMP1 using HepaRG (AID 2283534); conditions: mRNA level, 48 h; actives raise or lower the signal
Summary of the method: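 Differentiated human HepaRG cells in serum-free induction medium were exposed 48 h to chemicals (8 half-log concentrations, top 100 uM, 0.5% DMSO). TIMP1 mRNA was quantified by TaqMan qRT-PCR, normalized to ACTB/GAPDH/POLR2A; bidirectional fit versus DMSO.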

[12] = read-out: Tumor necrosis factor receptor 1 (TNFRSF1A), TNFRSF1A (gene 7132); assay: LTEA_HepaRG_TNFRSF1A: Life Technologies and Expression Analysis (LTEA) Assay for Tumor necrosis factor receptor 1 (TNFRSF1A) using HepaRG (AID 2283535); conditions: mRNA level, 48 h; actives raise or lower the signal
Summary of the method: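 Differentiated human HepaRG cells were exposed in duplicate for 48 h in serum-free induction medium to eight concentrations (top 100 uM, half-log steps, 0.5% DMSO). TNFRSF1A mRNA was quantified by qRT-PCR, normalized to ACTB, GAPDH and POLR2A, then fitted bidirectionally against DMSO.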

[13] = read-out: UDP glucuronosyltransferase (UGT1A1), UGT1A1 (gene 54658); assay: LTEA_HepaRG_UGT1A1: Life Technologies and Expression Analysis (LTEA) Assay for UDP glucuronosyltransferase (UGT1A1) using HepaRG (AID 2283538); conditions: mRNA level, 48 h; actives raise or lower the signal
Summary of the method: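 UGT1A1 transcript level, measured by qRT-PCR with three housekeeping genes for normalization, after 48 h treatment of human HepaRG cells (0.5% DMSO, duplicates, up to 100 uM, half-log steps, 8 points). Curves fit both directions against DMSO baseline.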

[14] = read-out: X-box binding protein 1 (XBP1), XBP1 (gene 7494); assay: LTEA_HepaRG_XBP1: Life Technologies and Expression Analysis (LTEA) Assay for X-box binding protein 1 (XBP1) using HepaRG (AID 2283540); conditions: mRNA level, 48 h; actives raise or lower the signal
Summary of the method: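 Differentiated human HepaRG cells in serum-free induction medium were exposed in duplicate for 48 h to eight half-log concentrations up to 100 uM in 0.5% DMSO. XBP1 mRNA was quantified by qRT-PCR, normalised to ACTB, GAPDH and POLR2A, with bidirectional fitting against DMSO.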

[15] = LTEA_HepaRG_LDH_cytotoxicity: Cytotoxicity Assessment in the Life Technologies and Expression Analysis (LTEA) Assay (AID 2283563; active = hit-call score of the fitted dose curve at least 0.9, where 1 is the maximum;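 as to AC50: LDH activity released into spent culture medium as a marker of cell death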)
Summary of the method: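 Differentiated human HepaRG cells, plated 48 h beforehand, were switched to serum-free induction medium and exposed for 48 h to eight half-log concentrations (top 100 uM) in 0.5% DMSO. LDH was measured in spent medium; activity was fitted relative to DMSO vehicle.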

[16] = read-out: Nuclear factor NF-kappa-B p105 subunit (Homo sapiens) (UniProt P19838); assay: LTEA_HepaRG_NFKB1: Life Technologies and Expression Analysis (LTEA) Assay for Nuclear Factor Kappa B Subunit 1 (NFKB1) using HepaRG (AID 2283521); conditions: mRNA level, 48 h; actives raise or lower the signal;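 also: TaqMan qRT-PCR transcript normalised to ACTB GAPDH and POLR2A housekeeping genes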
Summary of the method: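 Differentiated human HepaRG cells in serum-free induction medium with 0.5% DMSO were exposed for 48 h to eight half-log concentrations, top 100 uM, in duplicate. NFKB1 mRNA measured by Fluidigm TaqMan qRT-PCR, normalised to ACTB, GAPDH and POLR2A; bidirectional fit versus DMSO.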

Measured: AC50

Nuclear factor erythroid 2-related factor 2 (Homo sapiens), sequence (Q16236 whole entry, looked up): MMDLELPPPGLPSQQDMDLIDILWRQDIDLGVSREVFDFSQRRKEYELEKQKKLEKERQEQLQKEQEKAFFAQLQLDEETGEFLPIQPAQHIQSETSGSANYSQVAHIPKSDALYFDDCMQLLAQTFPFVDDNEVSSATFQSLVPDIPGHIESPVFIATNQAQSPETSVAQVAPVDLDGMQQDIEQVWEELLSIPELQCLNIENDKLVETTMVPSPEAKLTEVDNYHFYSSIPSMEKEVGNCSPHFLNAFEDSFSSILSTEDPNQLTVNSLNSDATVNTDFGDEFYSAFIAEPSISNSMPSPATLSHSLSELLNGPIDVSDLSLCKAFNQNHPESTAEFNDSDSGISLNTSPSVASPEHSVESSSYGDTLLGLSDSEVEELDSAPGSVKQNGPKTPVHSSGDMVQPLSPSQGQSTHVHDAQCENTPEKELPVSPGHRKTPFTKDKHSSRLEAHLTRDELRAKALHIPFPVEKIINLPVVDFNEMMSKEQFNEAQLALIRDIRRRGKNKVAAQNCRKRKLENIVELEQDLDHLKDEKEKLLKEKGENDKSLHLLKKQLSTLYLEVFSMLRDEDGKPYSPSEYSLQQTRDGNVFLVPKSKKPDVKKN
Signal transducer and activator of transcription 3 (Homo sapiens), sequence (P40763 whole entry, looked up): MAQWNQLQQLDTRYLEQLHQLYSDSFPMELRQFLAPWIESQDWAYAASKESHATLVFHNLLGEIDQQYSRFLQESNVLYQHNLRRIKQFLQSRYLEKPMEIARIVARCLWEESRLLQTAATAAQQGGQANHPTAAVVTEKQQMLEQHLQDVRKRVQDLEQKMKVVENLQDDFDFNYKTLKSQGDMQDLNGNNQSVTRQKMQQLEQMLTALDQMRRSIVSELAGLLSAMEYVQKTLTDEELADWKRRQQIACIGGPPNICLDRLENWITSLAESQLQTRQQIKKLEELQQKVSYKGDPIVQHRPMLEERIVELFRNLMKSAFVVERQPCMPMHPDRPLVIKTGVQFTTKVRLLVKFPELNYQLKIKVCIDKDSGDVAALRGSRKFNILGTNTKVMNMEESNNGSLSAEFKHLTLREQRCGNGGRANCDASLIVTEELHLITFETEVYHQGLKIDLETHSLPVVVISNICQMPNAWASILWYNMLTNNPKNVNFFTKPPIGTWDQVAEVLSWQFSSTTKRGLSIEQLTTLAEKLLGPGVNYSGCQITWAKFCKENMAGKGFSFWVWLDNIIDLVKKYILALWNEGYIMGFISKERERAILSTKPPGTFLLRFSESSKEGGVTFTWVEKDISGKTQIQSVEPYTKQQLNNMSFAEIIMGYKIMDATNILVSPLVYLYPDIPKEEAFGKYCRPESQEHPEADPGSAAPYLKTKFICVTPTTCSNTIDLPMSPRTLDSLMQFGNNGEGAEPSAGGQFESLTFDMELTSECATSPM
Nuclear factor NF-kappa-B p105 subunit (Homo sapiens), sequence (P19838 whole entry, looked up): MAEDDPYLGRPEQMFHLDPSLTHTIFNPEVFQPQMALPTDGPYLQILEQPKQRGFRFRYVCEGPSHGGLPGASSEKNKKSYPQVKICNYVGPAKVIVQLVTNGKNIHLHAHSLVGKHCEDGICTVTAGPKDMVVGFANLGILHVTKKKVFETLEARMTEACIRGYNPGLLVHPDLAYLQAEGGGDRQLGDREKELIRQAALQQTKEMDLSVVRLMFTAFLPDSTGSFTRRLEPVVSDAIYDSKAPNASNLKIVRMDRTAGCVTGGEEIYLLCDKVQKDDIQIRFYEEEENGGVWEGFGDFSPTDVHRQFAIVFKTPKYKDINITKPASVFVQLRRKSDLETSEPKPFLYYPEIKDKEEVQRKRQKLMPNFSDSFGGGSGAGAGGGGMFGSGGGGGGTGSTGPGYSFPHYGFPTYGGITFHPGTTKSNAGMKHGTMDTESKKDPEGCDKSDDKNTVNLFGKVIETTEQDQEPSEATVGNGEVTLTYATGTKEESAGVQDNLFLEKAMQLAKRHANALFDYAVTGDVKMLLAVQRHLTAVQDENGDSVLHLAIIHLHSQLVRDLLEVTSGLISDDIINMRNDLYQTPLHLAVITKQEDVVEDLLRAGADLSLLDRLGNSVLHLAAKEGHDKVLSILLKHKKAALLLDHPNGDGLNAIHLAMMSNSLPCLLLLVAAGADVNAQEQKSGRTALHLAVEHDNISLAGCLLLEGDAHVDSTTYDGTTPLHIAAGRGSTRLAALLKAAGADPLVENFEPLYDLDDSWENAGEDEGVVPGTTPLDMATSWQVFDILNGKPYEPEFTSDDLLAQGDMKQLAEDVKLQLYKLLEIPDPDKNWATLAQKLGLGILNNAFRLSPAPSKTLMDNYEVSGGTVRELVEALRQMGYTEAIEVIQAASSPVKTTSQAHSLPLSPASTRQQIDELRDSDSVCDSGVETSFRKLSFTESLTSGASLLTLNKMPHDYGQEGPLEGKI

CCCCCCCCCCCC(=O)O
inactive: [1]

Cc1[nH]nc2c1N=C(c1ccccc1Cl)c1cc([N+](=O)[O-])ccc1N2
inactive: [4] | [13] | [1]
active: [2] 5.69 µM | [3] 0.37 µM | [5] 85.1 µM | [6] 0.449 µM | [7] 3.77 µM | [8] 7.93 µM | [9] 28.3 µM | [10] 50 µM | [11] 1.74 µM | TIMP1, TIMP1 (gene 7076) 2.38 µM | [12] 12.4 µM | [14] 3.64 µM | [15] 61.4 µM

CCCCCCCCCCCCOS(=O)(=O)O
active: [2] 77.5 µM | [3] 36.9 µM | [9] 80.2 µM | [11] 80.9 µM | [13] 91.7 µM
not listed: [1] | [8] | [16]
inactive: all other assays above

Cc1cccc2c1ccc1ccccc12
inactive: [1]

O=C1c2ccc(O)c(O)c2C(=O)c2c(O)ccc(O)c21
inactive: [1]

C=C(c1ccc(C(=O)O)cc1)c1cc2c(cc1C)C(C)(C)CCC2(C)C
active: [1] 25.3 µM

CC(C)CCOCCC(C)C
inactive: [1]

CN(C)CCOC(c1ccccc1)c1ccccc1
not listed: [5] | [16]
inactive: all other assays above

CCCCC(CC)C(=O)O (centres undefined)
not listed: [1] | [16]
inactive: all other assays above

CCCCN(C)C
inactive: [1]

CCC(C)c1ccccc1O (centres undefined)
inactive: all assays above

CCCCCCCCCCCC(=O)NCCCN(C)C
inactive: [1]
